# Source: PubChem BioAssay (NCI)
# About 83,000 compounds went through this panel and 20% of them were active in at least one assay; those are over-represented in the sample as a whole.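 Compound tested at a single concentration for 48 hours in 96-well plates; a percent growth value below 10 was scored as active.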 Values without a mark were called inactive. Active and inactive are the calls of the source.
# Legend:
# Assay in all cases: NCI-60 one-dose screen, 48 h (100 = growth as untreated, 0 = no growth, -100 = all killed)
# Conditions in all cases: 10 µM unless noted
# T-47D breast = tested on: T-47D breast
# BT-549 breast = tested on: BT-549 breast
# MDA-MB-435 melanoma = tested on: MDA-MB-435 melanoma
# SW-620 colon = tested on: SW-620 colon
# MCF7 breast = tested on: MCF7 breast
# HCT-116 colon = tested on: HCT-116 colon
# HCC-2998 colon = tested on: HCC-2998 colon
# KM12 colon = tested on: KM12 colon
Structure (SMILES),growth (T-47D breast),growth (BT-549 breast),growth (MDA-MB-435 melanoma),growth (SW-620 colon),growth (MCF7 breast),growth (HCT-116 colon),growth (HCC-2998 colon),growth (KM12 colon)
COc1ccc(-c2nc(NN)c3c(C)nn(-c4ccc(F)cc4)c3n2)cc1,38.6%,46.8%,0.816% (active),22.9%,26.2%,18.7%,76.6%,29.1%
c1ccc2c(c1)Nc1ccncc1S2,95.3%,75%,121%,92.5%,100%,82%,–,103%
COc1ccc(C2NC(=O)C(C#N)c3c2sc2c(F)cccc32)c(OC)c1 (stereo not drawn),61.7%,72.1%,-28.7% (active),32.3%,24.5%,23.8%,88.3%,32%
COc1ccc(-c2nc3sc(-c4ccccc4)cn3n2)cc1,34.6%,73.3%,-8.6% (active),35.1%,25.1%,40%,77.3%,29.5%
Cc1ccc2c(-c3cc(-c4ccccc4)nc(N)c3C#N)cc(=O)oc2c1,86%,75.8%,106%,–,100%,87.1%,96.4%,97.4%
Cc1ccc(C(=O)N/N=C/c2cccc(Oc3ccccc3)c2)cn1,66.3%,38.1%,-48% (active),29.3%,37.2%,32.8%,55.4%,22.8%
CC(=O)N1N=C(c2ccc(Nc3nc(Nc4ccc(F)cc4)nc(Nc4ccc(Cl)cc4)n3)cc2)CC1c1ccc(Cl)cc1 (stereo not drawn),68.1%,122%,115%,105%,91%,86.4%,96.8%,108%
COc1cc(C(=O)c2cnc(-c3c[nH]c4cccc(C)c34)[nH]2)cc(OC)c1OC,52.2%,38.3%,-43.5% (active),18%,17.7%,-10.4% (active),20.1%,0.911% (active)
CN1C(=O)CNC(=O)[C@H](NC(=O)c2nc3ccccc3cc2O)CSSC[C@H]1C(=O)NCCc1nc2ccccc2cc1O,65.3%,79.4%,42.4%,34%,47.5%,80%,67.7%,30%
CN1CCN(c2ccc(-c3cc4c(Nc5ccc(F)c(Cl)c5)ncnn4c3)cc2)CC1,63.4%,98.5%,76.4%,25.2%,45.3%,15.7%,53.8%,13.8%
c1ccc(-c2nc3sc(-c4ccccc4)cn3n2)cc1,36.7%,99.9%,99.2%,94.9%,38.3%,88.9%,104%,81.1%
O=c1c2cc(F)cc(Cl)c2sc2c(NCCCNCCO)nc3ccccc3c12,101%,82.4%,61.1%,-32% (active),64.6%,65.1%,60.9%,66.7%
CC(C)(C)NC(=O)C(OC(=O)c1cccc(Cl)c1)c1ccc(Cl)cc1 (stereo not drawn),96.8%,82.9%,107%,103%,95.8%,74.7%,107%,100%
O=C(/C=C/c1cccc2ccccc12)c1ccc(NC(=O)c2ccccc2CN2C(=O)c3ccccc3C2=O)cc1,71%,68.8%,6.48% (active),33.2%,56.7%,39.3%,109%,40.6%
COc1cc(C(=O)/C=C/c2c(Cl)nc3sccn23)cc(OC)c1OC,81.3%,81.3%,72.5%,65.8%,54.8%,52.3%,104%,56.7%
COc1cccc(/C=C2\C=C(c3ccccc3)N(Cc3ccccc3)C2=O)c1,59.8%,69.7%,-32.3% (active),43.5%,32.5%,48.3%,66.6%,53.4%
CCN1C(=O)N(CC)C2Nn3c(s/c(=C\c4ccc([N+](=O)[O-])cc4)c3=O)=NC21 (stereo not drawn),40.2%,95.2%,61.9%,–,11%,18.2%,101%,97.8%

Structure (SMILES),growth (T-47D breast),growth (BT-549 breast),growth (MDA-MB-435 melanoma),growth (SW-620 colon),growth (MCF7 breast),growth (HCT-116 colon),growth (HCC-2998 colon),growth (KM12 colon)
COC(=O)Nc1ccc(-c2nc(-c3cccc(OC)c3)c(-c3ccnc(Br)c3)[nH]2)cc1,22.2%,72.7%,–,74.5%,33.1%,54.2%,71.5%,–
COc1ccc(CN2c3ccccc3CCc3ccccc32)cc1F,47.1%,54%,-49.4% (active),–,20.4%,2.32% (active),30.7%,16.5%
COc1ccc(-c2conc2-c2ccccc2)cc1,52.8%,29.6%,-45.4% (active),–,16%,12.3%,19.5%,9.21% (active)
Cc1cccc2c3c(sc12)C(c1ccc(Cl)cc1)C(C#N)=C(/N=C/c1ccc(Cl)cc1)O3 (stereo not drawn),51%,22.7%,–,26.1%,9.92% (active),13.4%,16.2%,–
CCOc1cccc(NC2=C(Br)C(=O)C(C)=C(C)C2=O)c1,-35.3% (active),96.4%,–,105%,18.4%,52%,119%,–
COc1cc(OCc2cccc(-c3ccc(C(O)c4nccs4)cc3)c2C)cc(OC)c1CNCCNC(C)=O (stereo not drawn),90.8%,102%,98.5%,–,89.9%,94%,124%,101%
CC([C@H]1CCC2C3CCC4C(=O)C(NC=O)=CC[C@]4(C)C3CC[C@@]21C)N(C)C (stereo partly drawn),-12.7% (active),49.5%,-26% (active),–,17.3%,-7.83% (active),19%,17.8%
Clc1ccc2c(c1)N(CCCN1CCCC1)c1ccccc1S2,57.8%,66.5%,-35.9% (active),–,6.29% (active),26.5%,32%,44.6%
O=c1ccc(N=Nc2ccccc2)ccc1Cl,42.4%,135%,40.6%,–,17.6%,13.7%,35%,74.6%
Cc1ccc(-c2nc(SCC(=O)Nc3nc(-c4ccc(Cl)cc4)cs3)[nH]c(=O)c2C#N)cc1,87.2%,83.6%,107%,–,97.7%,91.6%,109%,96.1%
CCOC(=O)c1sc2ncc(-c3ccc(C)cc3)n2c1C,89%,107%,–,93.4%,86.7%,93%,93.3%,86.6%
COc1ccc(C(=O)COC(=O)[C@H](C[Se][Se]C[C@H](NC(=O)c2ccc(Br)cc2F)C(=O)OCC(=O)c2ccc(OC)cc2)NC(=O)c2ccc(Br)cc2F)cc1,-33.1% (active),-89.6% (active),3.85% (active),–,-57.3% (active),-69.1% (active),-64.1% (active),-81.6% (active)
Cc1cccc2c3c(sc12)C(c1ccc(F)cc1)C(C#N)=C(N)O3 (stereo not drawn),66.1%,-0.876% (active),–,21.3%,8.42% (active),7.07% (active),21.9%,–
COc1ccc(CNC(=O)[C@H](O)[C@@H](N)Cc2ccccc2)cc1,110%,109%,104%,–,94.5%,109%,105%,101%
COc1ccc(NC(=O)n2nc(/C=C\c3ccc(O)c(OC)c3)cc2/C=C\c2ccc(O)c(OC)c2)cc1,34.8%,31.4%,-36.3% (active),–,15.6%,9.13% (active),74.9%,17.9%
O=C1c2ccccc2NC(n2sc3ccccc3c2=O)N1c1ccccc1 (stereo not drawn),96.4%,104%,111%,–,94.3%,95.7%,103%,92.9%
CCCCCCn1c(-c2ccc(C(=O)O/N=C(\N)c3ccc4ccccc4c3)cc2)nc(-c2ccccc2)c1-c1ccccc1,28.9%,79.6%,–,71.8%,37.9%,40.5%,93.8%,68.6%
